PubChem BioAssay AID504444 (National Center for Advancing Translational Sciences (NCATS), 2011)
Hit rate of the full screen: of about 360,000 compounds, about 7,500 (2.1%) were called active. Not shown: some 20% with an inconclusive outcome. The call rests on the fitted dose curve; in most records, active means well fitted inhibition curve with a large enough effect; inconclusive means small, poorly fitted or top-dose-only effect, or effect the other way; inactive means flat fitted curve, though single readings scatter. The full list was thinned out, with actives kept by preference.

Test: Nrf2 qHTS screen for inhibitors; further: nearly all actives have a fitted effect of over 60% in size
Conditions: A549 ARE-Fluc reporter, luciferase luminescence, 18-24 h; series mostly up to 46 µM; activity change, negative = inhibition: at the top concentration
Description: NIH Molecular Libraries Probe Production Network [MLPCN]
NIH Chemical Genomics Center [NCGC]
Assay Provider: Shyam Biswal, Johns Hopkins University
Nrf2 is a transcription factor that maintains cellular redox homoestasis and protects cells from xenobiotics. Nrf2 binds to the antioxidant response element (ARE) to induce gene expression of a broad spectrum of genes that encode for antioxidants. […] Finding a small molecule that act as an inhibitor of Nrf2 function would represent a novel therapeutic target that could lead to improvement in survival of patients undergoing chemo- and/or radio- therapy.
This is the Nrf2 activity measured in the luminescent read.
1. Shibata, T., et al., Genetic Alteration of Keap1 Confers Constitutive Nrf2 Activation and Resistance to Chemotherapy in Gallbladder Cancer. Gastroenterology, 2008.
2. Sjoblom, T., et al., The consensus coding sequences of human breast and colorectal cancers. Science, 2006. 314(5797): p. 268-74.
NCGC Assay Protocol Summary:
A concentration-response assay was performed with A549 ARE_Fluc cells which are suspended in 5% FBS OPTI-MEM. Five uL were dispensed into 1536-well white TC-treated plate using the Kalypsys dispenser to achieve a density of 5000 cells/well in all columns except column 1. The plate is incubated at 37deg C at 5% CO2 for 2 hours before 23 nL of compounds are added with the Kalypsys pin tool equipped with a 1,536-pin array containing 10-nL slotted pins (FP1S10, 0.457-mm diameter, 50.8 mm long; V&P Scientific). The control compounds Budesonide and Staurosporine are both added at a concentration of 2mM and Budesonide is also added as a 1:10 titration, starting at 200uM, to achieve dose-response. After an 18-24 hour incubation at 37deg C at 5% CO2, 5ul of medium is added to column 1. Afterwards 1ul of 5x of CellTiter-Fluor (Promega) is added to every well. The plate is then incubated at 37deg C at 5% CO2 for 30 minutes before they are read on the ViewLux (Perkin Elmer) for a fluorescent read Ex=405(10)/Em=525(10) for a 3 second exposure, 2x binning, and high gain. Then 3 uL of 3x BugLite is dispensed into all wells and the plate is incubated at ambient room temperature for 15 minutes. Afterwards another ViewLux read is performed using the clear filter to get a luminescent read with the settings of 40 second exposure, 2x binning, and high gain. Cytotoxicity is assessed through the first fluorescent read and then biochemical activity against Nrf2 is measured in the luminescent read.
On the % scale 0 is the no-effect control and ±100 the full control effect; potency means the concentration at half of the fitted maximal effect.

Activity change, negative = inhibition, inactive:
Cc1cccc(C)c1NC(=O)COC(=O)c1ccccc1O 2%
CCCCN(C(=O)CSCc1ccc(C)cc1)c1c(N)n(Cc2ccccc2)c(=O)[nH]c1=O -11.8%
CC1CCN(S(=O)(=O)c2ccc3c(ccn3CCC(=O)NCc3ccc(N(C)C)cc3)c2)CC1 -6.81%
CC(C)(C)c1cc(C(=O)NN)n(Cc2ccc(Cl)cc2Cl)n1 -13.1%
CCc1nc2nc(C)cc(Nc3ccc(F)c(Cl)c3)n2n1 -13.4%
Cc1ccc(-c2csc(NC(=O)c3cnccn3)n2)cc1C 15.5%
C=CC[C@@H](CC(=O)N[C@H](CO)Cc1ccccc1)C(=O)N[C@H](C)COC(=O)[C@@H](CC=C)Cc1ccc(F)cc1 -13%
CCn1cc(C(=O)N2CCN(c3cc(Cl)ccc3C)CC2)c(=O)c2cc(S(=O)(=O)N3CCCC3)ccc21 -10.7%
CCOC(=O)[C@H]1[C@H]2COc3ccc(Br)cc3[C@@H]2N2C(=O)CN(C)C(=O)[C@@]12C -13.2%
CCOC(=O)c1cc(=O)c2ccc(OCc3ccccc3)cc2o1 0.81%
Cc1n[nH]c(C)c1S(=O)(=O)N1CCCC(C(=O)NCC2COc3ccccc3O2)C1 (centres undefined) -12.5%
Cc1c(C)n(Cc2ccc(Cl)cc2)c2ccc(C(=O)N3CCN(c4ccccc4F)CC3)cc12 -26.6%
O=c1c2ccccc2n(Cc2cccc(Cl)c2)c(=O)n1Cc1ccccc1 -5.53% [at 9.27 µM]
CCn1cc(NC(=O)Nc2ccc(OC)c(OC)c2)c(C(N)=O)n1 3.77%
Cc1ccc(C(=O)c2ccc(N3CCN(C)CC3)c([N+](=O)[O-])c2)cc1 -7.25%
CCn1ccnc1CN(C)C(=O)c1cc(COc2ccc(-n3cncn3)cc2)on1 -12.5%
N#CCc1c[nH]c2ccc([N+](=O)[O-])cc12 -9.51%
CCOc1ccc(CCNC(=O)c2cc3c(=O)n(C)c4ccccc4c3n2C)cc1 -11.9%
CN1C(c2ccc(F)cc2)=CS/C1=C(/C#N)c1nnc2n1-c1ccccc1SC2 -26.9%
COc1ccc(NC(C)=O)cc1NC(=O)CN1CCN(c2ccccn2)CC1 -3.38%
COc1ccc(CNCCCNCc2ccc(OC)c(OC)c2)cc1OC 12.5%
Oc1ccc(-c2nc3ccccc3nc2-c2ccc(O)cc2O)c(O)c1 2.55%
CN1CCN(C2(CNC(=O)COc3ccc(C(C)(C)C)cc3)CCCCC2)CC1 23.4%
CC1CC(C)CN(c2oc(-c3ccc(OCc4ccc(Cl)cc4)cc3)nc2C#N)C1 (centres undefined) 1.72%
CC(C)(C)OC(=O)C[C@@H]1C/C=C\C[C@H](CC(=O)N[C@@H](CO)Cc2ccccc2)C(=O)N[C@H](Cc2ccccc2)COC1=O 1.6%
CCC1CCCCN1C(=S)NC(=O)c1ccco1 (centres undefined) 1.83%
COc1ccc(COC(=O)c2ccc(Cl)c(S(=O)(=O)N3CCOCC3)c2)cc1F -8.75%
O=C(CN1C(=O)c2ccccc2S1(=O)=O)NC1CCCCC1 3.92%
CCN(Cc1ccncc1)C(=O)CCc1ccccc1 14.4%
COc1ccc(CCNc2nc(-c3cccc(NC(C)=O)c3)cs2)cc1OC -6.15%
CC(=O)c1cccc(NC(=O)c2cc(C)nn2-c2ccccc2)c1 10.8%
Cc1cc(C)cc(NS(=O)(=O)c2ccc(F)cc2)c1 -8.67%
CC(=O)Nc1ccc(NC(=O)C2CCCN(S(=O)(=O)c3ccc(Cl)cc3)C2)cc1 (centres undefined) 9.54%
CCN1C(=O)/C(=C\N2CCN(c3cccc(Cl)c3)CC2)SC1=S 14.6%
Cc1ccc(O)c(NC(=O)CCS(=O)(=O)c2nc(-c3ccc4c(c3)OCO4)cc(C(F)(F)F)n2)c1 8.08% [at 9.27 µM]
NS(=O)(=O)c1ccc(CCNC(=O)NC2CCCCC2)cc1 2.98%
Cc1cccc(S(=O)(=O)c2cn(Cc3ccccc3)c3cc(N4CCOCC4)c(F)cc3c2=O)c1 -18.8%
COc1cc(C2CC(=O)Oc3cc(OC)c(OC)c(OC)c32)cc(OC)c1OC (centres undefined) -9.18%

Potency, active:
C/C(=N\NC(=O)Cc1ccc(Cl)cc1)c1ccccn1 3.26 µM
c1ccc(C(=NNc2nc3ccccc3s2)c2ccccn2)cc1 9.2 µM
O=C(OCCOc1ccccc1Cl)c1cc(S(=O)(=O)N2CCCCC2)ccc1N1CCOCC1 6.51 µM
Cn1c(Cc2cccc3ccccc23)nnc1SCC(=O)N1CCN(c2cccc(Cl)c2)CC1 10.3 µM
O=C(Nc1ncc([N+](=O)[O-])s1)C1COc2ccccc2O1 (centres undefined) 14.6 µM
CC(=O)N1CCCc2cc(S(=O)(=O)N3CCCC(C(=O)N4CCN(c5cccc(Cl)c5)CC4)C3)ccc21 (centres undefined) 7.31 µM
CCCCNS(=O)(=O)c1ccc2nc(SCC(=O)Nc3cc(C)cc(C)c3)[nH]c2c1 13 µM
CCCc1nc2c(c(=O)c3ccccc3n2C)c(=O)n1C1CCCCCC1 23.1 µM
C[n+]1ccc(/C=C/c2c[nH]c3ccccc23)cc1 0.82 µM
CC1CCN(S(=O)(=O)c2ccc(NC(=O)C3CC(=O)N(c4ccccc4)C3)cc2)CC1 (centres undefined) 6.51 µM

Potency, inactive:
CC1CC(C)CN(CC(=O)N2c3ccccc3CCc3ccccc32)C1 (centres undefined)
